Results published in PubChem BioAssay.
For some assays here: Potency and affinity values are given separately. Calls of active or inactive are those of the source. Unless noted, no rule for the calls is given here.

Columns and labels:
[1] = antimalarial activity against Dd2 strain (AID 2302;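 active = growth inhibition above 50% at the single 2 µM test dose, taken to imply half-maximal potency below 2 µM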;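 also: 0% = DMSO untreated growth and 100% = chloroquine plus artemisinin killed control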); conditions: P. falciparum Dd2 in RBCs, LDH growth readout, 72 h; at 2 µM; active compounds read high
[2] = human hepatoma cell viability loss – ATP luminescence, cytotoxicity control for P. falciparum antimalarial project, primary screen (AID 2303;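 active = inhibition above 50%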;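 also: 0% = DMSO wells and 100% = digitonin-killed cells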); conditions: HepG2 viability, 24-48 h, at 10 µM, active compounds read high
[3] = target: L-lactate dehydrogenase (Plasmodium falciparum (isolate CDC / Honduras)) (UniProt Q27743); assay: PfLDH activity inhibition – cell lysate, 3D7 strain, counter-screen for P. falciparum growth inhibition project (AID 2304);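 also: 0% = vehicle and 100% = reference inhibitor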; conditions: P. falciparum 3D7 crude extract, LDH APAD/NBT absorbance; at 2 µM; active compounds read high
[4] = inhibition of 3D7 malaria parasite growth – strain 3D7 (AID 2306);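 also: 0% = DMSO wells and 100% = chloroquine plus artemisinin control wells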; conditions: P. falciparum 3D7 erythrocytic growth, LDH absorbance, 72 h; at 2 µM; active compounds read high
[5] = target: Calcium-dependent protein kinase 1 (Plasmodium falciparum (isolate 3D7)) (UniProt P62344); assay: PfCDPK1 kinase inhibitors, biochemical, TCAMS library (AID 1159585; cut-off not given, nearly all actives have IC50 up to about 0.98 µM;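 also: inhibitors leave more ATP so luminescence rises with inhibition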); conditions: recombinant PfCDPK1, Kinase-Glo ATP depletion luminescence
[6] = target: Plasmodium falciparum protein kinase 6 (PK6, PF3D7_1337100) (UniProt Q8IDW1); assay: PfPK6 kinase inhibitors, biochemical, TCAMS library (AID 1159586); conditions: recombinant PfPK6, Kinase-Glo ATP depletion luminescence
[7] = target: Protein kinase 7 (PK7), Plasmodium falciparum 3D7 (PF3D7_0213400) (UniProt Q7YTF7); assay: inhibition of Plasmodium PK7 catalytic activity – biochemical, TCAMS antimalarial set, Kinase-Glo luminescence (AID 1159587); conditions: recombinant PfPK7, Kinase-Glo ATP depletion luminescence
[8] = target: Calcium-dependent protein kinase 4 (Plasmodium falciparum (isolate 3D7)) (UniProt Q8IBS5); assay: PfCDPK4 kinase inhibitors, biochemical, TCAMS library (AID 1159588; cut-off not given, nearly all actives have IC50 up to about 0.91 µM); conditions: recombinant PfCDPK4, Kinase-Glo ATP depletion luminescence
Calcium-dependent protein kinase 4 (Plasmodium falciparum (isolate 3D7)), sequence (Q8IBS5 whole entry, looked up): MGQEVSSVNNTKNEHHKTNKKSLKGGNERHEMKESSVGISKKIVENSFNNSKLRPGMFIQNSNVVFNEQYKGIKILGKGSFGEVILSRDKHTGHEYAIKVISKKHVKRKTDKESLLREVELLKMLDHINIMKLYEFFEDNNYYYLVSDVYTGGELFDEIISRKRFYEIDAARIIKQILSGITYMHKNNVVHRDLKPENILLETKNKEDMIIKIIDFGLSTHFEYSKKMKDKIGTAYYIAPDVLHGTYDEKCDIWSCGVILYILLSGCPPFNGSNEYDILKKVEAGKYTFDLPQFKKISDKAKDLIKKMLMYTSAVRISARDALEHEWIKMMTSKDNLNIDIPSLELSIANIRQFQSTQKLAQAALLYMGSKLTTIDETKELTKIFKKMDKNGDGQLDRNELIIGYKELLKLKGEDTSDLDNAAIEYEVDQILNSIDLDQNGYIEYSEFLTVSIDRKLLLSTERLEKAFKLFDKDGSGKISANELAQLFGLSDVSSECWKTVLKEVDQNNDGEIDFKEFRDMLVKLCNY

Plasmodium falciparum protein kinase 6 (PK6, PF3D7_1337100), sequence (Q8IDW1 1-305): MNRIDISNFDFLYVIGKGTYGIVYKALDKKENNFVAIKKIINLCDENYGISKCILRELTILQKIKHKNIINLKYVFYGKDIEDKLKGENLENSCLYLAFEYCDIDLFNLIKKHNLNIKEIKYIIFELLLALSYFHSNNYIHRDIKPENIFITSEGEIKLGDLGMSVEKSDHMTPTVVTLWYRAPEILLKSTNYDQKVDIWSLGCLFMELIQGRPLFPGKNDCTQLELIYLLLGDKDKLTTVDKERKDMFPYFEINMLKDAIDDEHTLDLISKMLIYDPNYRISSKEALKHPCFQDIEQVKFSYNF
L-lactate dehydrogenase (Plasmodium falciparum (isolate CDC / Honduras)), sequence (Q27743 whole entry, looked up): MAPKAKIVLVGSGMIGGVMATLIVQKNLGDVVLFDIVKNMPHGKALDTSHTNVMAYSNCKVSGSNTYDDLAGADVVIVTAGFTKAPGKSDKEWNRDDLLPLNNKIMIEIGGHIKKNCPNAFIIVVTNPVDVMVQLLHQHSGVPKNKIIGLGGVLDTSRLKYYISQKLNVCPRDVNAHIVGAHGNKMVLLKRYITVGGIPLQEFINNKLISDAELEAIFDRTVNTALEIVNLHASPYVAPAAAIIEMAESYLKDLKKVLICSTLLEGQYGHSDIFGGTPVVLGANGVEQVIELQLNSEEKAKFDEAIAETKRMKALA
Protein kinase 7 (PK7), Plasmodium falciparum 3D7 (PF3D7_0213400), sequence (Q7YTF7 1-343): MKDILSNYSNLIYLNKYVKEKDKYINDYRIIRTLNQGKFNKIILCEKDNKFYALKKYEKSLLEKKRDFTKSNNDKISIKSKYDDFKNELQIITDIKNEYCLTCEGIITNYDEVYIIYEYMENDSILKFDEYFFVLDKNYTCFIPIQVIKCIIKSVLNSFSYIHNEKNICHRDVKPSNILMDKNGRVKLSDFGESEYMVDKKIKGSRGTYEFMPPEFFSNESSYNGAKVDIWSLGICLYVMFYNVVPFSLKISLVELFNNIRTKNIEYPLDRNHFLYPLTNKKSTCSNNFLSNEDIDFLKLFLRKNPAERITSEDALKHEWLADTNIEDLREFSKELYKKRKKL
Calcium-dependent protein kinase 1 (Plasmodium falciparum (isolate 3D7)), sequence (P62344 whole entry, looked up): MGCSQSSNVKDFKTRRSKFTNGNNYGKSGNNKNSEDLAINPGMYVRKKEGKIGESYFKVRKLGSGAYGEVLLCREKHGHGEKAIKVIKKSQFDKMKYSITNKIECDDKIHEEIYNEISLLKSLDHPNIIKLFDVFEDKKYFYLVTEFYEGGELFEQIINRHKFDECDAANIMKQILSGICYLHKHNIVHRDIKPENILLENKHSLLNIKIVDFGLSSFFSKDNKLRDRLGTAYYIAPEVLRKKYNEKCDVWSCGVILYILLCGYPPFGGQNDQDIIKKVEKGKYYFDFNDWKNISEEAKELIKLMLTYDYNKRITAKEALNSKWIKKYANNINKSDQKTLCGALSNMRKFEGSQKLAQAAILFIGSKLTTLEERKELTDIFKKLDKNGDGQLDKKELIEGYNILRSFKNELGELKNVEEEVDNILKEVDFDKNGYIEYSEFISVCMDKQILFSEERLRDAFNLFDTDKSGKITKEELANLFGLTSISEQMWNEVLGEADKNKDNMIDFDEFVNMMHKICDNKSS

CC(C)n1c(CC2CCN(CC3CCN(C(=O)/C=C/c4ccc(Cl)c(Cl)c4)CC3)CC2)nc2ccccc21
inactive: growth inhibition [1] 23% | inhibition [2] 19% | inhibition [3] -3% | outcome [5] | outcome [6] | outcome [7] | outcome [8]
active: growth inhibition [4] 101%

CNC(=O)c1cnc(Nc2ccc(N3CCN(C)CC3)cc2)nc1Nc1ccccc1OC
inactive: inhibition [2] 8% | inhibition [3] 2% | outcome [5] | outcome [6] | outcome [7] | outcome [8]
active: growth inhibition [1] 84% | growth inhibition [4] 100%

NC(N)=NN=CC(=O)Nc1cccc(C(F)(F)F)c1
inactive: growth inhibition [1] 25% | inhibition [2] 21% | inhibition [3] 1% | outcome [5] | outcome [6] | outcome [7] | outcome [8]
active: growth inhibition [4] 99%

Cc1csc2nc(-c3ccccn3)nc(Nc3ccc4ncsc4c3)c12
active: growth inhibition [1] 91% | growth inhibition [4] 85%
inactive: inhibition [2] -3% | inhibition [3] 3% | outcome [5] | outcome [6] | outcome [7] | outcome [8]

COCCN1CCC(N(Cc2ccc(-c3ccc(C(F)(F)F)cc3)cc2)C(=O)Cn2c(CCc3cccc(F)c3F)cc(=O)c3c2CCC3)CC1
inactive: growth inhibition [1] 48% | inhibition [2] 31% | inhibition [3] -5% | outcome [5] | outcome [6] | outcome [7] | outcome [8]
active: growth inhibition [4] 85%

CCCCCc1cnc2nc(N)nc(N)c2c1C
inactive: growth inhibition [1] 23% | inhibition [3] -3% | outcome [5] | outcome [6] | outcome [7] | outcome [8]
active: inhibition [2] 64% | growth inhibition [4] 96%

COc1ccc(N2CCN(CCCCNC(=O)c3ccc(NC(=O)c4ccc(C(F)(F)F)cc4)cc3)CC2)c(OC)c1
inactive: growth inhibition [1] 8% | inhibition [2] 4% | inhibition [3] 6% | outcome [5] | outcome [6] | outcome [7] | outcome [8]
active: growth inhibition [4] 100%

CC(=NNC(=S)NC(c1ccccc1)c1ccccc1)c1ccccn1
inactive: inhibition [2] 45% | inhibition [3] -2% | outcome [5] | outcome [6] | outcome [7] | outcome [8]
active: growth inhibition [1] 97% | growth inhibition [4] 98%

COc1ccc(CN2CCCN(Cc3cccc(NC(=O)c4ccc(Cl)c(Cl)c4)c3)CC2)cc1
inactive: growth inhibition [1] 19% | inhibition [2] 38% | inhibition [3] 5% | outcome [5] | outcome [6] | outcome [7] | outcome [8]
active: growth inhibition [4] 86%

COCC(=O)N(Cc1ccccc1-c1cccc(CNCc2ccc3c(c2)OCO3)c1)C1CCN(Cc2ccccc2)CC1
active: growth inhibition [1] 72% | growth inhibition [4] 94%
inactive: inhibition [2] 33% | inhibition [3] -1% | outcome [5] | outcome [6] | outcome [7] | outcome [8]

O=C(Nc1ccc2c(c1)CCN2C1CCN(Cc2cccc(F)c2F)C1)c1ccco1 (stereo not given)
active: growth inhibition [1] 90% | growth inhibition [4] 87%
inactive: inhibition [2] -4% | inhibition [3] 0% | outcome [5] | outcome [6] | outcome [7] | outcome [8]

N#CCCN1CCN(Cc2cccc(-c3ccc(-c4nc5ccc(C(F)(F)F)cc5[nH]4)cc3)c2)CC1
active: growth inhibition [1] 63% | growth inhibition [4] 101%
inactive: inhibition [2] 23% | inhibition [3] 4% | outcome [5] | outcome [6] | outcome [7] | outcome [8]

Cc1cc2ccccc2c(CON2C(N)=NC(N)=NC2(C)C)c1C
active: inhibition [2] 65% | growth inhibition [4] 93%
inactive: growth inhibition [1] 31% | inhibition [3] -3% | outcome [5] | outcome [6] | outcome [7] | outcome [8]

O=C(NCCCCN1CCC(c2ccc3ccccc3c2)CC1)c1ccc(NC(=O)c2ccc(Cl)cc2)cc1
active: growth inhibition [1] 93% | growth inhibition [4] 102%
inactive: inhibition [2] 24% | inhibition [3] -4% | outcome [5] | outcome [6] | outcome [7] | outcome [8]

CC(Cc1ccc(Cl)cc1)Nc1nc(NC2CCCC2)nc(N2CCC(C#N)(c3ccccc3)CC2)n1 (stereo not given)
active: growth inhibition [1] 95% | growth inhibition [4] 99%
inactive: inhibition [2] 15% | inhibition [3] -6% | outcome [5] | outcome [6] | outcome [7] | outcome [8]

O=C(c1ccc([N+](=O)[O-])o1)N1CCN(c2ccccc2)CC1
inactive: inhibition [2] 44% | inhibition [3] 0% | outcome [5] | outcome [6] | outcome [7] | outcome [8]
active: growth inhibition [1] 72% | growth inhibition [4] 94%

COc1ccc(-c2c(-c3ccc(OCc4ccccc4)cc3O)n[nH]c2C(F)(F)F)cc1
active: growth inhibition [1] 57% | growth inhibition [4] 93%
inactive: inhibition [2] 49% | inhibition [3] 2% | outcome [5] | outcome [6] | outcome [7] | outcome [8]

Cc1cc(C)cc(Oc2c(C(F)(F)F)oc3c(CN4CC(C)OC(C)C4)c(O)ccc3c2=O)c1 (stereo not given)
active: growth inhibition [1] 54% | growth inhibition [4] 89%
inactive: inhibition [2] 5% | inhibition [3] 1% | outcome [5] | outcome [6] | outcome [7] | outcome [8]

Oc1ccc(Nc2nc(NCc3ccco3)c3ccccc3n2)cc1
active: growth inhibition [1] 78% | growth inhibition [4] 101%
inactive: inhibition [2] 7% | inhibition [3] -3% | outcome [5] | outcome [6] | outcome [7] | outcome [8]

O=C1CSc2ccc(CNC3CCN(CCc4c(F)cnc5ccc(F)cc45)CC3)nc2N1
inactive: growth inhibition [1] 16% | inhibition [2] 13% | inhibition [3] 1% | outcome [5] | outcome [6] | outcome [7] | outcome [8]
active: growth inhibition [4] 97%

CN1CCCN(Cc2ccc(-c3cccc(NC(=O)c4ccc(Cl)cc4)c3)cc2)CC1
inactive: inhibition [2] 34% | inhibition [3] -4% | outcome [5] | outcome [6] | outcome [7] | outcome [8]
active: growth inhibition [1] 50% | growth inhibition [4] 98%

CC(C)NCC(O)COc1ccc(Cc2ccc(OCC(O)CNC(C)C)cc2)cc1 (stereo not given)
inactive: growth inhibition [1] 18% | inhibition [2] -8% | inhibition [3] -5% | outcome [5] | outcome [6] | outcome [7] | outcome [8]
active: growth inhibition [4] 100%

Cc1cccc2[nH]c(-c3cccc(-c4ccc(C(=O)NCCc5ccc(O)c(=O)[nH]5)cc4)c3)nc12
inactive: growth inhibition [1] 30% | inhibition [2] 20% | inhibition [3] -1% | outcome [5] | outcome [6] | outcome [7] | outcome [8]
active: growth inhibition [4] 85%

Cc1c(C(=O)N(C)C)sc2c1c(=O)n(Cc1ccccc1)c(=O)n2CC(=O)Nc1ccccc1F
active: growth inhibition [1] 98% | growth inhibition [4] 97%
inactive: inhibition [2] 13% | inhibition [3] -1% | outcome [5] | outcome [6] | outcome [7] | outcome [8]

N=c1c2c(n(Cc3cccc(Cl)c3)c3c1CCC3)CCCC2
inactive: inhibition [2] -5% | inhibition [3] -1% | outcome [5] | outcome [6] | outcome [7] | outcome [8]
active: growth inhibition [1] 86% | growth inhibition [4] 97%

CN(C)CCCNC(=O)c1ccccc1Sc1ccccc1C#N
inactive: growth inhibition [1] 3% | inhibition [2] 11% | inhibition [3] 2% | outcome [5] | outcome [6] | outcome [7] | outcome [8]
active: growth inhibition [4] 89%

CC1(C)N=C(N)N=C(N)N1OCCSCCON1C(N)=NC(N)=NC1(C)C
inactive: inhibition [2] 34% | inhibition [3] -4% | outcome [5] | outcome [6] | outcome [7] | outcome [8]
active: growth inhibition [1] 81% | growth inhibition [4] 95%

NC(=O)c1ccccc1OCC(=O)Nc1ccc(-c2cccc(-c3nc4ccc(C(F)(F)F)cc4[nH]3)c2)cc1
active: inhibition [2] 51% | growth inhibition [4] 100%
inactive: growth inhibition [1] 11% | inhibition [3] -8% | outcome [5] | outcome [6] | outcome [7] | outcome [8]

C=C(C)COc1ccc(-c2n[nH]c(C(F)(F)F)c2-c2ccccc2OC)c(O)c1
inactive: inhibition [2] 19% | inhibition [3] -5% | outcome [5] | outcome [6] | outcome [7] | outcome [8]
active: growth inhibition [1] 72% | growth inhibition [4] 98%

COc1cc2ccccc2c(CON2C(N)=NC(N)=NC2(C)C)c1OC
inactive: growth inhibition [1] 10% | inhibition [2] 2% | inhibition [3] 1% | outcome [5] | outcome [6] | outcome [7] | outcome [8]
active: growth inhibition [4] 96%

Cc1cc(NC(=O)c2ccco2)ccc1OC1CCN(Cc2ccc(F)cc2)CC1
inactive: inhibition [2] 4% | inhibition [3] -2% | outcome [5] | outcome [6] | outcome [7] | outcome [8]
active: growth inhibition [1] 93% | growth inhibition [4] 96%

CN1CCC(N2CCN(CCOc3cc(NC(=O)/C=C/c4ccccc4Cl)ccc3Br)CC2)CC1
active: growth inhibition [1] 99% | growth inhibition [4] 101%
inactive: inhibition [2] 36% | inhibition [3] -1% | outcome [5] | outcome [6] | outcome [7] | outcome [8]

O=C(NC1CCCC1)c1ccc(N2CCC(NCc3cc4cc(Cl)ccc4[nH]3)CC2)cc1
inactive: growth inhibition [1] -10% | inhibition [2] 21% | inhibition [3] -2% | outcome [5] | outcome [6] | outcome [7] | outcome [8]
active: growth inhibition [4] 91%

CC(=O)Nc1nc(C(=O)Nc2cccc(-c3cccc(-c4nc5c(C)cccc5[nH]4)c3)c2)cs1
inactive: inhibition [2] 28% | inhibition [3] -2% | outcome [5] | outcome [6] | outcome [7] | outcome [8]
active: growth inhibition [1] 94% | growth inhibition [4] 101%

CCOc1cc(CNCCCCCCNCc2cc(OCC)c(OCC)c3ccccc23)c2ccccc2c1OCC
inactive: inhibition [3] 2% | outcome [5] | outcome [6] | outcome [7] | outcome [8]
active: growth inhibition [1] 99% | inhibition [2] 100% | growth inhibition [4] 101%

COc1cc(NC2CCCC(NCc3cn(S(=O)(=O)c4ccccc4)c4ccccc34)C2)nc2ccccc12 (stereo not given)
active: growth inhibition [1] 61% | growth inhibition [4] 100%
inactive: inhibition [2] 4% | inhibition [3] 2% | outcome [5] | outcome [6] | outcome [7] | outcome [8]

CCN(CCC1(c2ccc(Cl)c(Cl)c2)CN(C(=O)c2cc(OC)c(OC)c(OC)c2)CCO1)[C@@H]1C[C@@H]2c3ccccc3C[C@@H]21 (stereo not given in full)
active: growth inhibition [1] 65% | growth inhibition [4] 80%
inactive: inhibition [2] 26% | inhibition [3] -4% | outcome [5] | outcome [6] | outcome [7] | outcome [8]

COc1ccc(CNc2nc(NCc3ccccc3)c3cc(OC)c(OC)cc3n2)cc1OC
active: growth inhibition [1] 99% | growth inhibition [4] 103%
inactive: inhibition [2] 24% | inhibition [3] -6% | outcome [5] | outcome [6] | outcome [7] | outcome [8]

Cc1ccc(-c2cc(C(=O)Nc3ccc(S(=O)(=O)N4CCCCC4C)cc3)[nH]n2)c(O)c1 (stereo not given)
active: growth inhibition [1] 99% | growth inhibition [4] 100%
inactive: inhibition [2] 37% | inhibition [3] 0% | outcome [5] | outcome [6] | outcome [7] | outcome [8]

COc1ccc(-c2c3c(=O)n(C)c(=O)n(C)c3c3nnc4ccccc4n23)cc1
active: growth inhibition [1] 86% | growth inhibition [4] 96%
inactive: inhibition [2] -7% | inhibition [3] -2% | outcome [5] | outcome [6] | outcome [7] | outcome [8]
